Calls of active or inactive are those of the source.
Test: forskolin-driven CRE-LacZ activity in PC12 – cell-based, CRE-LacZ reporter, forskolin-stimulated, primary screen (AID 1146);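 further: PC12 cells with 6xCRE LacZ reporter stimulated by forskolin 10 µM; beta-galactosidase reporter signal reflecting CREB driven transcription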
Conditions: luminescence, 4.5 h, higher = more signal, called active from +8 up or from −8 down

z-score, inactive:
C[C@H]1C=CCC(=O)OC[C@H](C)C(=O)N2CCC[C@H]2C(=O)OC1 0.0267
CCCNC(=O)OC[C@H]1O[C@H](CCON=C2C[C@@H](O)[C@@H](O)[C@@H]3[C@@H]4C(=O)N(CC)C(=O)[C@@H]4CC[C@@H]23)C=C[C@@H]1Oc1ccc(OC)cc1 0.23
COC(=O)[C@@H]1CC[C@H](C)[C@@H](c2ccc(C)cc2)N1C(=O)c1ccc(C=NO[C@@H](C)c2cc(-c3c(C)cc(C)cc3C)no2)cc1 -0.187
CC(C)(C)N1C(=O)[C@H]2[C@H]3[C@H](O)[C@H](O)CC(=NNC(=O)OCc4ccccc4)[C@H]3CC[C@H]2C1=O 0.549
CO[C@@H]1COC(=O)CC=C[C@H](C)[C@H](OC)COC(=O)[C@@H]2CCCN2C(=O)CC=C[C@H]1C -0.628
Cc1cc2c(nc1C)CCCCN2CC(O)CN1CCCc2nc(-c3ccc(Br)cc3)ccc21 (stereo not given) 0.597
COc1ccc(O[C@H]2C=C[C@@H](C#Cc3ccccc3)O[C@@H]2CO)cc1 -0.003
C#CCCCON=C1C[C@@H](O)[C@@H](O)[C@@H]2[C@@H]3C(=O)N(C[C@@H]4CCCO4)C(=O)[C@@H]3CC[C@H]12 0.593
O=C1[C@H]2[C@H]3[C@H](O)[C@H](O)CC(=NO[C@@H]4O[C@H](CO)[C@@H](O)[C@H](O)[C@H]4O)[C@@H]3CC[C@H]2C(=O)N1c1cccc(Oc2ccccc2)c1 0.314
CC#CCOCCC=C1c2ccccc2[C@@H](OC)[C@@H]1C -0.146
